Inhibition data for 58 compounds are collected here from PubChem BioAssay AID485317 (Broad Institute, 2010).

Among all 290,000 compounds or so, about 11,000 (3.8%) were called active.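 The calls were made as follows: active = mean replicate inhibition above about 79%, with every replicate also reaching it (limit read from the data); inconclusive = only one of the two criteria met; inactive = mean below limit and not every replicate reaching it.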 For the sample, actives were picked, then their nearest neighbours and some compounds at random.

Sequence of FAD-linked sulfhydryl oxidase ALR (Homo sapiens) (P55789 whole entry, looked up): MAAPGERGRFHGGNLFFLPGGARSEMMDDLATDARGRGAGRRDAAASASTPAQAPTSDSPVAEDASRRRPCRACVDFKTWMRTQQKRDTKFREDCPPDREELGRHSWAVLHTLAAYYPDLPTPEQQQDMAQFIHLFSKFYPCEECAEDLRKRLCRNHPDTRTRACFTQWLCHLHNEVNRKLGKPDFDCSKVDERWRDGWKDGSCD

The assay addresses FAD-linked sulfhydryl oxidase ALR (Homo sapiens) (UniProt P55789). Kind of assay: inhibitors of human ALR sulfhydryl oxidase, primary screen, biochemical, H2O2 detection, HRP-luminol luminescence, single point (AID 485317). As to conditions: purified ALR, DTT oxidation, stronger effect = higher value, concentration not given here.
What is called inhibition is the relative decrease from the control value, in per cent. With `CN(C)CC(O)COc1ccc(C(C)(C)c2ccc(OCC(O)CN(C)C)cc2)cc1` (stereo not drawn), the inhibition was -9.59% (inactive).
Regarding `CCOC(=O)c1cnc2nc(SCc3ccccc3Cl)[nH]n2c1=O`, the inhibition was 32.6% (inactive).
The figure for `Cc1nn(Cc2ccccc2)c(C)c1C(=O)NCCCN1CCCC1=O` is -2.84% (inactive); for `COc1ccc2nc3n(c(=O)c2c1)-c1ccc(Cl)cc1C(=O)NC3Cc1ccccc1` (stereo not drawn) it is -0.323% (inactive).
As for `COc1ccc(C(O)(C2CCCCC2)C(CN2CCCC2)c2ccccc2)cc1` (stereo not drawn), the inhibition is -2.71% (inactive).
In the case of `O=C(COC(=O)CN1C(=O)C2CCCCC2C1=O)Nc1ccc(F)c(F)c1F` (stereo not drawn), the inhibition is -5.29% (inactive).
On to `CCOc1ccc(Br)cc1S(=O)(=O)N1CCC(C(=O)O)CC1`, for which the inhibition is -9.17% (inactive).
As for `Cc1nc2cc(NCc3cccs3)ccc2n1C`, the inhibition was 84% (active).
On to `O=C(CCCOc1ccccc1)NCc1ccco1`, for which the inhibition was 86.9% (active).
On to `CC(C)/C=N/NC(=O)c1cc(Br)ccc1O`, for which the inhibition is 44.3% (inactive).
For the compound `Cc1nnc(SCC2=C(C(=O)O)N3C(=O)C(NC(=O)Cn4nc(C)c(Cl)c4C)C3SC2)s1` (stereo not drawn), the inhibition was -10.4% (inactive).
Regarding `CCc1ccc(CN(C)C(=O)CCc2nnc(-c3ccc(-c4ccccc4)cc3)o2)nc1`, the inhibition is -6.23% (inactive).
As for `OC(CN1C2=NCCCN2c2ccccc21)c1ccc(Br)cc1` (stereo not drawn), the inhibition was 9.53% (inactive).
With `CCCCN(C(=O)C1CCC1)c1c(N)n(Cc2ccccc2)c(=O)[nH]c1=O`, the inhibition is 7.79% (inactive).
The figure for `Cc1cc(=O)oc2c(C)c(OC(C)C(=O)NC3CCN(Cc4ccccc4)CC3)ccc12` (stereo not drawn) is 2.88% (inactive); for `Cc1ccc(Cn2ccc(NC(=O)C3C4CCC(C4)C3C(=O)O)n2)cc1` (stereo not drawn) it is 1.86% (inactive); for `CCn1c(SCC(=O)Nc2nccs2)nnc1-c1ccco1` it is -4.02% (inactive).
For the compound `CCOC(=O)N1CCN(C(=O)c2cc3c(-c4ccc(Cl)cc4)nn(C)c3s2)CC1`, the inhibition was 72.2% (inactive).
Regarding `CCOc1ccc(CC(=O)NCCS(=O)(=O)N2CCN(c3ccccc3)CC2)cc1`, the inhibition was -1.48% (inactive).
For the compound `COc1ccc(N2CCN(Cc3nnc(-c4ccccc4)o3)CC2)cc1`, the inhibition is 35.1% (inactive).
Then `Cc1ccc(C)c(OCC(=O)NNC(=O)C2CCC2)c1`, with -3.99% (inactive); and `CCc1cccc(NC(=O)COC(=O)C2CCN(c3ccc(C(F)(F)F)cn3)CC2)c1`, with -1.14% (inactive); and `O=C(CSc1nc2nccnc2c(=O)n1Cc1cccs1)Nc1ccccc1F`, with 98.7% (active).
Then `O=C(NCc1ccc(Cl)cc1)C(=O)NCC1CCCN1S(=O)(=O)c1cccs1` (stereo not drawn), with -0.71% (inactive); and `CN=C(Nc1cccc(S(=O)(=O)N2CCOCC2)c1)c1ccccc1`, with -1.77% (inactive); and `O=C1C=C(c2ccnc3cc(Cl)ccc23)C[C@@H](c2ccc3c(c2)OCO3)C1`, with -0.313% (inactive).
The figure for `Cc1ccccc1NC(=O)CNc1ccccc1N1CCCCC1` is 87.1% (active).
On to `COc1ccc(F)cc1C(=O)COC(=O)c1n[nH]c(=O)c2ccccc12`, for which the inhibition was -1.76% (inactive).
Then `CCN(CCCNC(=O)c1ccc2c(c1)NC(=O)CN2C)c1cccc(C)c1`, with 94.3% (active).
Consider `COc1ccc(C(=O)COC(=O)c2c(C)noc2C)cc1Cl`, for which the inhibition is 1.08% (inactive).
Consider `Cc1cc(NC(=O)CSc2nc(=O)cc(N)n2-c2ccc(F)cc2)no1`, for which the inhibition was -1.5% (inactive).
Take `O=C(C1CCCN(S(=O)(=O)c2ccccc2)C1)N1CCN(c2ccc(F)cc2)CC1` (stereo not drawn): the inhibition was 19.8% (inactive).
Regarding `COC(=O)c1ccc(-c2c(-c3ccccc3)ncc3cc(OC)c(OC)cc23)cc1`, the inhibition is 1.43% (inactive).
Then `CCN(C(=O)COC(=O)C1CCN(S(=O)(=O)c2ccc(C)c(C)c2)CC1)C1CCS(=O)(=O)C1` (stereo not drawn), with -10.6% (inactive); and `CC(=O)Nc1ccc(C(=O)Nc2cccc(S(=O)(=O)NC3=NCCC3)c2)cc1`, with -4.84% (inactive); and `CC(=O)Nc1cccc(-c2csc(Nc3cccc(C)n3)n2)c1`, with -4.7% (inactive).
For `N=c1c2c3c(sc2ncn1N)CCCC3`, the inhibition is -10.4% (inactive).
Take `CCOc1cc(/C=N/NC(=O)CN2CCCCC2)ccc1O`: the inhibition was 98.9% (active).
Then `NS(=O)(=O)c1ccc(N=Nc2c(O)[nH]c3ccc(Br)cc23)cc1`, with -3.47% (inactive); and `O=C(c1ccc(S(=O)(=O)NCc2ccco2)cc1)N1CCN(c2ccccc2)CC1`, with 33.8% (inactive).
With `Cc1ccc(-c2c3c(=O)n(C)c(=O)n(C)c3cn2-c2ccccc2O)cc1`, the inhibition is -5.8% (inactive).
Consider `Cc1ccc(-n2c(-c3ccc(Cl)cc3)n[nH]c2=S)cc1`, for which the inhibition is -1.26% (inactive).
Take `Nc1ccc(-c2sc(N)nc2-c2ccccc2)cc1`: the inhibition is 99% (active).
The figure for `O=C(NNS(=O)(=O)c1c(F)cc(F)c(Cl)c1F)C12CC3CC(CC(C3)C1)C2` is -7.91% (inactive); for `COc1ccc(C(=O)O)cc1S(=O)(=O)NCc1cccnc1` it is -5.82% (inactive).
As to `CC/C(O)=N\S(=O)(=O)c1ccc(N=NN(C)C)cc1`, the inhibition is -19.2% (inactive).
Then `COc1ccc(S(=O)(=O)NCCCc2ccccc2)cc1`, with -2.65% (inactive); and `CCn1c(SCc2ccccc2)nc2c(c1=O)SCC2`, with 90.4% (active); and `Cc1ccc(NC(=O)N2CCC(c3nc4c(nnn4Cc4c(F)cccc4Cl)c(=O)[nH]3)CC2)cc1`, with -5.17% (inactive).
The figure for `NS(=O)(=O)c1ccc(CNC(=O)c2cccc(S(=O)(=O)N3CCc4ccccc43)c2)cc1` is -5.92% (inactive).
Turning to `CN(C(=O)CSc1nc(C2CC2)nc2ccccc12)c1nc(-c2ccccc2)cs1`, the inhibition was 98.6% (active).
As for `COc1ccc(NC(=O)CCC(=O)N2CCN(S(=O)(=O)c3ccc(C)cc3)CC2)c(OC)c1`, the inhibition was -6.29% (inactive).
Then `COc1ccc(C(=O)NCC2CCCCC2)cc1S(=O)(=O)N1CCCC1`, with -2.78% (inactive); and `Nc1c(NCCc2ccccc2)c2ccccc2oc1=O`, with 98.8% (active).
On to `O=c1[nH]c(SCc2cccc(F)c2)nc2ccccc12`, for which the inhibition was -17.9% (inactive).
The figure for `Cc1ccc(C(=O)N/C(=C/c2cccs2)C(=O)N2CCCCC2)cc1` is 88.2% (active); for `Cc1[nH]n(-c2ccc([N+](=O)[O-])cc2)c(=O)c1C=NCCN1CCN(C(=O)c2ccccc2F)CC1` it is -0.584% (inactive); for `CCCC[C@@H]1CN=C(N)N1CCCC` it is 4.8% (inactive).
